Rows were chosen to be rich in hits. Some 20% of all compounds tested hit in one or more screens of this group.
Shiga toxin inh: inhibitors of Shiga toxin in Vero cells | Vero cells, Shiga toxin protein synthesis inhibition reporter | inhibition, % at 38.7 µM | hit rate 9.2% among 290,000; in the data active = inhibition mostly above about 28%, no sharp cut-off; inactive = mostly below about 43%
Pf growth 96h: P. falciparum growth inhibition at 96 hours; P. falciparum luciferase reporter growth, 96 h; Potency, µM (titrated, usually from 28.7 µM), hits mostly inhibitors; AID 504834; hit rate 6.9% among 320,000
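Compounds incubated with erythrocytes infected by luciferase-expressing P. falciparum (2% hematocrit, 0.05% parasitemia final) for 96 hours, 37 C in 5% CO2. Growth inhibition scored as decreased luciferase luminescence.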
Pf growth 48h: P. falciparum growth inhibition at 48 hours (one generation) | P. falciparum luciferase growth in erythrocytes, 48 h | Potency, µM (highest dose often 28.7 µM), hits mostly inhibitors | AID 504832 | hit rate 5.9% among 310,000
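Growth was read as firefly luciferase luminescence after a 48 h, 37 C, 5% CO2 exposure of compounds to reporter-bearing P. falciparum cultures (0.1% parasitemia, 2% hematocrit final) in Albumax-supplemented RPMI 1640.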
HCMV antiviral: inhibitors of human cytomegalovirus. AID 1259415. hit rate 4.5% among 410,000. activity change, negative = inhibition, % at 57.5 µM. HFF cells, HCMV-luciferase reporter, 72 h; stronger effect = lower value; in the data active = activity change below about -60%; inconclusive = no clear call, values can overlap the other calls; inactive = above about -39%
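After 16 h attachment at 37C, HFF cells received test compound and HCMV-luciferase (1 PFU/cell); reporter luminescence read 72 h later, data normalized against buffer-only and known inhibitor Salinomycin.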
CHX counter: affects cycloheximide protein synthesis inhibition readout, counter-screen | cell reporter, cycloheximide protein synthesis inhibition counterscreen | max response, % | hit rate 12% among 300,000; in the data active = max response mostly above about 13%, no sharp cut-off; inactive = mostly below about 14%; also: read at 38.3 µM for the half of the compounds with a filed dose
Hits are given with their value; 0 = inactive; ? = inconclusive; - = no result shown; + = active, no number; ! = a repeat was not active. Unless noted, calls follow the shape of the dose curve; as a rule, active = well fitted inhibition curve with a large enough effect; inconclusive = small, poorly fitted or top-dose-only effect, or another doubt; inactive = no such curve, though single readings can be large or run the other way.

SMILES	Shiga toxin inh	Pf growth 96h	Pf growth 48h	HCMV antiviral	CHX counter
O=C(CCC1CCCC1)NCCCNC(=O)CCC1CCCC1	0	0	?	0	0
COc1ccc(OC[C@@H](O)CNC(=O)c2cccc3c2C(=O)c2ccc(Cl)cc2S3(=O)=O)cc1	-	2.1µM	?	0	-
O=C(Cc1ccccc1Cl)c1ccccc1	-	-	-	0	-
COCc1cc(=O)n2[nH]cc(-c3ccccc3)c2n1	-	0	0	0	19
CCCCNC(=O)c1ccc(Cc2cn(C)c3ccccc23)nc1	-	-	-	0	-
Cc1cc(C)c2nc(N(CCCN(C)C)C(=O)c3ccc(S(=O)(=O)N4CCCCCC4)cc3)sc2c1	-	12µM	9.3µM	?	-
CC(C)CC(=O)OC1C(N2CCOCC2)c2c(ccc(/C=C/C(=O)N3CCOCC3)c2O)OC1(C)C (centres undefined)	0	2.6µM	?	0	0
CCCCn1c(C)cc(C)c(S(=O)(=O)c2ccccc2C)c1=O	0	15µM	-	0	0
C/C(N)=C(/C#N)C(=O)COC(=O)CNC(=O)c1ccc(Cl)cc1Cl	68	0	0	0	13
Cc1onc(-c2ccccc2)c1NC(=O)Nc1ccc(OC(F)F)cc1	0	4.65µM	6.57µM	0	0
CC(C)(C)c1ccc(CNc2ccc([N+](=O)[O-])cn2)cc1	81	?	0	0	23
CCn1c(CC(=O)Nc2ccc(F)cc2)nnc1SCC(=O)N1CCOCC1	0	0	0	?	0
Cc1cc2nn(-c3ccccc3)nc2cc1NC(=O)c1cccs1	+	?	0	0	22.4
COc1ccc(Nc2cc(C)nc3ccc(OC)cc23)cc1	0	0	?	?	0
CN(C)C(Cc1ccc(C#N)cc1)C(=O)c1ccccc1 (centres undefined)	0	0	0	0	29.5
CC(Oc1ccccc1)C(=O)N1CCN(c2ccc(N3CCCCCC3)nn2)CC1 (centres undefined)	-	10.4µM	?	0	-
CC(=O)N/N=C/c1c(C)[nH]n(-c2ccccc2)c1=O	0	0	?	0	0
COc1ccc(-c2nc(SC)n(C(=O)c3ccco3)n2)cc1	59	0	0	0	33
S=C(NCCc1ccccc1)N1CCn2cccc2C1c1cccnc1 (centres undefined)	0	10.4µM	11.7µM	0	0
COc1ccc(CNc2ccc3c(c2)CCC3)cc1Br	70	7.4µM	0	0	41
CNC(=O)c1ccc(CN(C)C(=O)/C=C/c2ccc(S(=O)(=O)N3CCCCCC3)cc2)cc1	-	-	-	-84.4	-
CCOC(=O)N1CCN(C(=O)c2ccc(OC(C)=O)cc2)CC1	0	?	0	0	0
CS(=O)(=O)c1ccc(C(=O)OCC(=O)N2CCN(CCC3CCCCC3)CC2)cc1[N+](=O)[O-]	-	-	-	-102.8	-
Cc1ccc(-n2nc(CO)c(C(=O)NCc3cccnc3)n2)cc1C	-	-	-	0	-
O=C(O)c1cnn(-c2nc(-c3ccc(Cl)c(Cl)c3)cs2)c1C(F)(F)F	0	?	0	0	19
SMILES	Shiga toxin inh	Pf growth 96h	Pf growth 48h	HCMV antiviral	CHX counter
CCCc1cc(=O)oc2cc(C)cc(OCC(=O)Nc3ccccn3)c12	0	0.66µM	0.93µM	0	20
O=C(/C=C/c1ccc2c(c1)OCO2)NC1CCCC1	-	0	0	0	27
O=C(CSc1ncc2c(n1)-c1cc(Cl)ccc1N(Cc1ccccc1)S2(=O)=O)NCc1ccccc1	-	-	-	0	-
O=C(O)c1cccc(NC(=O)c2cccc(S(=O)(=O)Nc3cccc(F)c3)c2)c1	-	-	-	0	-
Cc1ncc([N+](=O)[O-])n1CC(=O)Nc1cccc(C(F)(F)F)c1	0	0	0	0	0
COc1ccc(C(=O)COC(=O)Cc2c[nH]c3ccccc23)c(OC)c1	-	0	0	0	-
CCn1c(SCC(=O)c2ccc3c(c2)OCCO3)nnc1C(C)C	0	?	0	0	19
CCCNC(=O)c1cnc2c(-c3ccc(OCC)c(OCC)c3)c(C)nn2c1-c1ccccc1	-	-	-	0	-
COc1ccc(NC(=O)Cn2c(=O)n(-c3cccc(C)c3)c(=O)c3c2c2cc(C)ccc2n3C)cc1OC	-	-	-	0	-
CCOc1ccc(N(CC(=O)N2CCN(c3ccccc3OC)CC2)S(=O)(=O)c2ccc(F)cc2)cc1	0	0.928µM	?	?	0
CCc1cc2c(=O)c(-c3ccc4c(c3)OCCO4)coc2cc1OS(C)(=O)=O	78.7	0	0	?	42.2
CC(=O)Nc1cc(NC(C)=O)cc(-c2nc3ccccc3[nH]2)c1	0	10.4µM	0	-107.6!	0

Assay outcomes: PubChem BioAssay, National Center for Advancing Translational Sciences (NCATS)
